High-throughput results (PubChem BioAssay)
Sampled rows, rich in hits. Any-hit rate of the full collection: about 11%.
HP1b chromo inh: HP1-beta chromodomain-methylated histone interaction inhibition; actives 0.56% (n = 390,000); AID 540317; AlphaScreen HP1-beta / biotin-H3K9me3 peptide binding; Potency, µM (titrated, usually from 114 µM), most hits filed as inhibitors; further: nearly all actives have a fitted effect of over 70% in size
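HP1-beta protein (50 nM final) preincubated 30 min at room temperature with biotinylated H3(1-18)K9me3 peptide (50 nM) in PBS pH 7.4, 0.01% Tween-20, then compound added for 30 min. AlphaScreen streptavidin donor/nickel chelate acceptor beads (10 ug/mL final), 30 min dark, luminescence read.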
VDR inhibitor: inhibitors of human vitamin D receptor. P11473. VDR-SRC2-3 peptide fluorescence polarization, 2 h. Potency, µM, most hits filed as inhibitors. actives 0.93% (n = 400,000)
Target sequence (P11473 whole entry, looked up): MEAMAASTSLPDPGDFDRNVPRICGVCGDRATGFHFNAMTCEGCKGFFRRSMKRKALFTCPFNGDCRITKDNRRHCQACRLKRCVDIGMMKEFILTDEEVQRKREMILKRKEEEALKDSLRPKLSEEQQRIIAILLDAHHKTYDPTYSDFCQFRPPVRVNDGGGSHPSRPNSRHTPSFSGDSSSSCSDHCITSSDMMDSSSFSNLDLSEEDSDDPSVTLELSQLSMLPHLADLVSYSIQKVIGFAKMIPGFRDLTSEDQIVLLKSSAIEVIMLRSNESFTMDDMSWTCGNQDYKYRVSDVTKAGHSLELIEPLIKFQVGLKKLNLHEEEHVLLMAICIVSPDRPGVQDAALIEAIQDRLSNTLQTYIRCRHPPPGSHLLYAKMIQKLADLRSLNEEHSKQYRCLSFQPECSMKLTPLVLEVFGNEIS
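After 23 nl compound addition and a short centrifugation, plates sat for 2 hours at ambient temperature; polarization of fluorescence then indicated loss of VDR binding to peptide SRC2-3.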
PLK1 PBD block: inhibitors of human PLK1 polo-box domain binding | P53350 | Plk1 PBD binding of FITC phosphopeptide, fluorescence polarization | Potency, µM, hits mostly inhibitors | actives 2.8% (n = 360,000); further: series mostly up to about 57 µM; nearly all actives have a fitted effect of over 65% in size
BAZ2B inh: blocks human BAZ2B; Q9UIF8; Potency, µM (top dose mostly 114 µM), actives largely listed as inhibitors; AlphaScreen BAZ2B-H3K14Ac peptide displacement; actives 4.4% (n = 360,000); further: nearly all actives have a fitted effect of over 60% in size
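BAZ2B (50 nM) with biotin-H3(5-23)K14Ac peptide (50 nM) in PBS pH 7.4, 0.01% Tween-20, preformed 30 min, then compound 30 min at room temperature; top concentration 110uM. AlphaScreen streptavidin donor/nickel chelate acceptor beads (10 ug/mL final), 20 min dark, signal read.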
JMJD2A Tudor: inhibitors of human JMJD2A Tudor domain; O75164; AlphaScreen JMJD2A-Tudor / H3K4me3 peptide binding; Potency, µM (highest dose often 114 µM), hits mostly inhibitors; actives 4.4% (n = 390,000); AID 504339; further: nearly all actives have a fitted effect of over 50% in size
G9a block: blocks human histone lysine methyltransferase G9a; Q96KQ7; G9a H3K9 monomethylation, AlphaScreen, 2 h; Potency, µM (top dose mostly 102 µM), actives largely listed as inhibitors; actives 8.8% (n = 350,000); further: nearly all actives have a fitted effect of over 75% in size
Target sequence (Q96KQ7 913-1193 limits assumed): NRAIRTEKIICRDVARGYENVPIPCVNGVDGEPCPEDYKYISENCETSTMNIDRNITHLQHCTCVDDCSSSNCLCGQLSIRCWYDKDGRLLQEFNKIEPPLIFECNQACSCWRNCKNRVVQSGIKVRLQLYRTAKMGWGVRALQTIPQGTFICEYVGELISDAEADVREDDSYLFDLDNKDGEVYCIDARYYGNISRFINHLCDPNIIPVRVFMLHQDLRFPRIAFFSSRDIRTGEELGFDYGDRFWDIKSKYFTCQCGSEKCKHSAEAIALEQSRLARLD
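G9a (20 nM) preincubated 15 min RT with compounds, then 500 nM biotinylated H3K9 peptide and 20 uM SAM added; 2 h RT reaction. Monomethyl-H3K9 product detected by AlphaScreen with anti-H3K9me1 antibody, streptavidin donor and anti-rabbit IgG acceptor beads.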
Each line names hits and unclear results; the compound was inactive in the other large screens. The call rests on the fitted dose curve; in most records, active means well fitted curve in the direction sought with a large enough effect; inconclusive means small, poorly fitted or top-dose-only effect, or another doubt; inactive means no such curve, though single readings can be large; an effect the other way counts as inactive or inconclusive.

O=C1N(Cc2cccc(Cl)c2)C[C@@H]2C[C@@H](c3cccc4ncccc34)N3CCC[C@@]123	none
COc1cc(C(=O)N/N=C/c2sc(=O)n(-c3ccccc3)c2Cl)cc(OC)c1OC	none
Clc1ccc2nc(-c3ccc(Br)s3)cn2c1	G9a block 50µM
CC1=C/C(=N\OS(=O)(=O)c2ccccc2)C(C)=CC1=O	BAZ2B inh 35.5µM, JMJD2A Tudor inconclusive, G9a block 20µM
CCC1CCCCN1S(=O)(=O)c1ccc(C(=O)Nc2nnc(C3=COCCO3)o2)cc1 (stereo not drawn)	BAZ2B inh 79µM
CC1(Cc2ccccc2Cl)C(=O)Nc2ccc(OC(F)(F)F)cc21 (stereo not drawn)	none (no result: HP1b chromo inh, VDR inhibitor, BAZ2B inh, JMJD2A Tudor, G9a block)
O=C(CCCCn1c(=O)c2ccccc2n(Cc2cccc(Cl)c2)c1=O)NCc1ccc2c(c1)OCO2	none (no result: PLK1 PBD block)
CC(=O)c1c(C)nc(-c2ccc3c(c2)OCO3)n1O	G9a block 56µM
COCCNC(=S)NNc1ccccc1[N+](=O)[O-]	HP1b chromo inh inconclusive, VDR inhibitor inconclusive, PLK1 PBD block 15µM, BAZ2B inh 50.1µM, JMJD2A Tudor inconclusive, G9a block inconclusive
Nc1nc(N)c2nc(-c3ccccc3)c(N)nc2n1	none
COc1cccc(Nc2nc3ccc(OC)cc3s2)c1	G9a block inconclusive
N[C@@H](Cc1ccccc1)c1nnc(SC/C=C/c2ccccc2)o1	G9a block inconclusive
NC(Cc1c[nH]c2ccc(OCc3ccccc3)cc12)C(=O)O (stereo not drawn)	BAZ2B inh inconclusive, JMJD2A Tudor inconclusive, G9a block 45µM
Cn1c(=O)[nH]c(=O)c2c1nc(N1CCCCC1)n2CC(O)COc1ccccc1 (stereo not drawn)	none
O=C(NC(=S)Nc1ccccc1[N+](=O)[O-])c1ccccc1	HP1b chromo inh inconclusive, JMJD2A Tudor inconclusive, G9a block 25.1µM
Cn1c(=O)c(C(=O)NCC2CCCO2)c(O)c2ccccc21 (stereo not drawn)	JMJD2A Tudor 28.2µM
COC(=O)C(C)Sc1snnc1-c1ccccc1 (stereo not drawn)	none
CCCn1c(N)c(C(=O)CSc2nc3ncc(Cl)cc3[nH]2)c(=O)n(C)c1=O	none
O=C(NCc1ccco1)C1CCCN1C(=O)Nc1ccc(Cl)cc1 (stereo not drawn)	VDR inhibitor inconclusive, PLK1 PBD block 11.9µM, JMJD2A Tudor 14.1µM (no result: BAZ2B inh)
CCCCn1c(N)c(N(CCOC)C(=O)c2ccc(N3CCCC3=O)cc2)c(=O)[nH]c1=O	none
CCc1nn(CC(=O)NCCCN2CCOCC2)c(=O)c2cc3cc(F)ccc3n12	G9a block 50µM
O=C(COC(=O)C1CCCCC1)Nc1ccccc1OC(F)F	VDR inhibitor inconclusive, PLK1 PBD block 3µM, JMJD2A Tudor 11µM (no result: BAZ2B inh)
O=C(Nc1ccccc1C(=O)O)c1ccccc1	BAZ2B inh inconclusive, G9a block 50µM
Cn1nnnc1Sc1ncnc2scc(-c3ccc(C(=O)OC(C)(C)C)cc3)c12	none (no result: HP1b chromo inh, VDR inhibitor, PLK1 PBD block, BAZ2B inh, G9a block)
CCc1cccc(CC)c1NC(=O)COC(=O)c1cccc(S(=O)(=O)N2CCc3ccccc3C2)c1	none
COc1ccc(N2CCN(C(c3cc(OC)ccc3OC)c3nnnn3CC3CCCO3)CC2)cc1 (stereo not drawn)	BAZ2B inh 50.1µM, JMJD2A Tudor 79.4µM, G9a block 14.1µM
CC(C)Cc1nnc(NC(=O)Cc2cccs2)s1	BAZ2B inh 40µM, JMJD2A Tudor inconclusive, G9a block 45µM
CCOc1ccc(NC(=O)CSc2ccc3ccccc3n2)cc1	none (no result: PLK1 PBD block)
COc1ccc(S(=O)(=O)N2CCC(N3CCCCC3)CC2)cc1	HP1b chromo inh inconclusive, BAZ2B inh 71µM, JMJD2A Tudor 8.9µM, G9a block inconclusive
O=C(CCCN1C(=O)/C(=C\c2cccs2)SC1=S)NNC(=O)c1ccncc1	BAZ2B inh inconclusive, JMJD2A Tudor 50.1µM
Cn1c(C(=O)NC2CCCC2)cc2c(=O)n(C)c3ccccc3c21	VDR inhibitor inconclusive, PLK1 PBD block 30µM, JMJD2A Tudor inconclusive
COc1cccc(-c2nc(SCc3cc(=O)c4ccc(C)c(C)c4[nH]3)n[nH]2)c1	none (no result: PLK1 PBD block)
COC(=O)c1cc(NS(=O)(=O)c2ccc(NCc3cccnc3)c(N)c2)cc(C(=O)OC)c1	G9a block 35µM
Cc1cc(NC(=O)c2cccc(S(=O)(=O)N3CCCCCC3)c2)n(-c2ccccn2)n1	PLK1 PBD block inconclusive, JMJD2A Tudor inconclusive
Cc1onc(-c2c(F)cccc2Cl)c1C(=O)O/N=C(\N)c1ccc([N+](=O)[O-])o1	BAZ2B inh inconclusive, G9a block 39.8µM
COc1ccc(N2CC(O)=C(c3nc(-c4ccc(Br)cc4)cs3)C2=N)cc1	none
CCNc1nc(NCC)nc(N/N=C/c2ccc(O)c(O)c2)n1	BAZ2B inh inconclusive, G9a block 40µM
CCNC(=S)NS(=O)(=O)c1ccc(C)cc1	G9a block 32µM
CCCCn1c(N)c(N(CC(C)C)C(=O)CSCc2c(C)noc2C)c(=O)[nH]c1=O	G9a block 44.7µM
O=C(NC(=S)Nc1cccc(C(F)(F)F)c1)c1ccc2nonc2c1	HP1b chromo inh inconclusive, BAZ2B inh inconclusive, JMJD2A Tudor inconclusive, G9a block 44.7µM
CC(N1CCOC1=O)S(=O)(=O)c1ccccc1 (stereo not drawn)	BAZ2B inh 50µM, G9a block inconclusive
CN(C)C1CCN(C(=O)c2cccc(OC3CCN(S(=O)(=O)N(C)C)CC3)c2)C1 (stereo not drawn)	none
Cc1ccccc1OCc1nc(-c2ccccc2)no1	none
CCn1c(C)c(C)c2cc(C(=O)NCCc3cc(OC)c(OC)c(OC)c3)ccc21	BAZ2B inh 45µM, JMJD2A Tudor inconclusive, G9a block inconclusive (no result: PLK1 PBD block)
CCCC(=O)Nc1ccc2nn(-c3ccc(OC)cc3)nc2c1	VDR inhibitor inconclusive, PLK1 PBD block 21.2µM, JMJD2A Tudor inconclusive
CC1=C/C(=N\OS(=O)(=O)c2ccccc2)C(C(C)C)=CC1=O	HP1b chromo inh inconclusive, VDR inhibitor inconclusive, BAZ2B inh 35.5µM, JMJD2A Tudor inconclusive, G9a block 8.91µM
COC(=O)\C(C(C)=O)=C(/C=C/C=C/C=C/N(C)C)N(C)C	HP1b chromo inh inconclusive, BAZ2B inh 17.8µM, JMJD2A Tudor 11.2µM, G9a block 31.6µM
CC(C)n1ncc2c(C(=O)NCC(=O)Nc3ccccc3Br)cc(C3CC3)nc21	none
Cc1ccc(N2CCN(C(=O)c3ccccc3NC(=O)c3ccccc3C(=O)O)CC2)cc1	G9a block 56µM
C#CCOCCOCCOCCNc1nc(N2CCN(C(=O)[C@H](Cc3ccc(O)cc3)n3cc([C@@H](N)C(C)CC)nn3)CC2)nc(N2CCN(C(=O)[C@H](CCCCN)n3cc([C@@H](N)CO)nn3)CC2)n1 (stereo partly drawn)	BAZ2B inh 50.1µM, JMJD2A Tudor 39.8µM
Cc1occc1C(=O)NNC(=O)c1ccccc1F	none
Cc1ccccc1C(=O)NC1CCN(C(=O)N(c2ccccc2)c2ccccc2)CC1	none
CC(=O)Nc1ccc2c(c1)nc1n2CCN(C2CCCCC2)C1	BAZ2B inh inconclusive, G9a block 10µM
